# Assay results reported in PubChem BioAssay (NCATS).
# Unmarked numbers belong to inactive results. Records with an inconclusive call do not appear. Entries that show only a call come without a potency. Calls of active or inactive are those of the source. Unless noted, calls follow the shape of the dose curve; as a rule, active = well fitted curve in the direction sought with a large enough effect; inconclusive = small, poorly fitted or top-dose-only effect, or another doubt; inactive = no such curve, though single readings can be large; an effect the other way counts as inactive or inconclusive. Numbered stars: 1 amine (or outer) side, 2 acyl side, 3 side chain; on linkers, the order of the positions; unused ones are H or OH. Bridge positions count the residues as written; N and C are the ends. Square brackets hold non-standard residues; d marks the D form. Peptide text beside a SMILES is read from it. I, II: the chains in the order shown. Actinocin(9to1) = Cc1c2oc3c(C)ccc(C(=O)[*:1])c3nc-2c(C(=O)[*:2])c(N)c1=O; NMeV = CN[C@H](C(=O)O)C(C)C; Sar = CNCC(=O)O
# What was measured:
# [1] = molecular target: 3',5'-cyclic-AMP phosphodiesterase 4B (Homo sapiens) (UniProt Q07343); test: qHTS Assay for Inhibitors of PDE-IV (AID 607; active = well fitted activation curve with a large enough effect in the main read-out, with a control signal flat, not every such curve was filed as active); conditions: HEK293 ACTOne CNG channel cells, membrane potential fluorescence; series mostly up to 22.9 µM
# How it was run: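 ACTOne HEK293 cells carry a modified cAMP-gated CNG channel and express endogenous PDE4; plated 1000 cells/well, compounds up to 22.9 uM final. Membrane-potential dye fluorescence (ex 535/em 590) was read; parental cells received 10 uM forskolin + 100 uM RO 20-1724.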
# [2] = Cell Viability - Mesenchymal (AID 546); conditions: mesenchymal cells viability, qHTS; activity change, negative = cytotoxicity: at 91.7 µM (top of the series);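 also: cells exposed to compound for 40 hours before reading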; also: potency is read from the fitted curve at half-maximal effect
# How it was run: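 Human renal mesenchymal cells (glomerulus-derived), 1000 cells/well, 5 hr 37 °C pre-incubation; compound 40 hr, 37 °C; CellTiter-Glo, 20 min RT; luminescence; AC50 via Hill equation.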
# [3] = Cellular Toxicity (caspase-3) HepG2 (AID 654); conditions: HepG2 caspase-3 activation, luminescence; series mostly up to 92.2 µM; also: potency is read from the fitted curve at half-maximal effect;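 as to caspase-3 activation: cells exposed to compound for 16 hours before reading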
# How it was run: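 Caspase 3/7 activation is measured as a luminescence increase (aminoluciferin substrate) after 16 h compound exposure of human hepatocarcinoma HepG2 cells. AC50 values are Hill fits, scaled between DMSO baseline and 100 uM tamoxifen stimulation.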
# [4] = Cellular Toxicity (caspase-3) HUV-EC-C (AID 656); conditions: HUV-EC-C cells, caspase-3 activation (apoptosis), vehicle = 0, 100 µM tamoxifen = 100%; series mostly up to 92.2 µM
# How it was run: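 Read-out: luminescence proportional to caspase 3/7 activity, measured 20 min after adding Caspase-Glo 3/7 reagent. Cells (HUV-EC-C) had received compound for 16 hr at 37°C. Increases relative to DMSO and 100 uM tamoxifen gave concentration-response AC50 values.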
# [5] = Cellular Toxicity (caspase-3) SHSY5Y (AID 657); conditions: SH-SY5Y caspase-3 activation; series mostly up to 91.7 µM;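 also: cells exposed to compound for 16 hours at 37 °C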; also: potency is read from the fitted curve at half-maximal effect
# How it was run: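 Cells plated and incubated 5 h at 37 °C, dosed over a concentration range, incubated 16 h, then given Caspase-Glo 3/7 reagent for 1 h at room temperature before luminescence reading. Staurosporine (10 uM) defined full stimulation.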
# [6] = Cellular Toxicity (caspase-3) BJ (AID 658); conditions: BJ fibroblasts, luminescence, normalized: DMSO 0%, staurosporine 100%; series mostly up to 91.7 µM
# How it was run: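 qHTS, BJ fibroblasts, 1000 cells/well; 5 hr preincubation, 16 hr compound, 37 °C; Caspase-Glo 3/7 reagent, 1 hr RT; luminescence. DMSO = 0%, 10 uM staurosporine = 100%. Hill-equation AC50.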
# [7] = Cellular Toxicity (caspase-3) MRC-5 (AID 659); conditions: MRC-5 cells, luminescence; Potency: caspase-3 activation; series mostly up to 91.7 µM;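 also: cells exposed to compound for 16 h at 37 °C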; also: potency is read from the fitted curve at half-maximal effect
# How it was run: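 MRC-5 fibroblasts, 1500/well; 16 h cpd, 37 °C; Caspase-Glo 3/7, 1 h RT; lumi read. Norm: DMSO = 0%, 10 uM staurosporine = 100%. Hill-fit AC50 from qHTS conc-response.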
# [8] = Cellular Toxicity (caspase-3) Mesangial (AID 660); conditions: mesangial cells, normalized: DMSO 0%, 100 µM tamoxifen 100%; series mostly up to 91.7 µM;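 also: cells exposed to compound for 16 h before the caspase read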
# How it was run: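 Caspase 3/7 activation measured by Caspase-Glo 3/7 luminescence (20 min, room temperature) following 16 h exposure of mesangial cells (1000/well); AC50 from Hill-equation fit, normalized to DMSO and 100 uM tamoxifen.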
# [9] = Cellular Toxicity (caspase-3) SK-N-SH (AID 661); conditions: SK-N-SH caspase-3 activation, qHTS; series mostly up to 91.7 µM; also: potency is read from the fitted curve at half-maximal effect
# How it was run: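 Caspase 3/7 activation was read by luminogenic substrate cleavage after 16 hour treatment of SK-N-SH cells. Signal was scaled between DMSO and 10 uM staurosporine, and concentration-response data were fitted with the Hill equation for AC50.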
# [10] = Cellular Toxicity (caspase-3) Jurkat (AID 655); conditions: Jurkat caspase-3 activation, luminescence; series mostly up to 92.2 µM;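 also: cells exposed to compound for 16 h at 37 °C before reading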; also: potency is read from the fitted curve at half-maximal effect
# How it was run: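 Caspase 3/7 activation is scored as increased luminescence in Jurkat cells cultured with compound for 16 hours in complete medium. AC50 values come from Hill fits of qHTS concentration-response data normalized to DMSO and 100 uM tamoxifen controls.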
# 3',5'-cyclic-AMP phosphodiesterase 4B (Homo sapiens), sequence (Q07343 whole entry, looked up): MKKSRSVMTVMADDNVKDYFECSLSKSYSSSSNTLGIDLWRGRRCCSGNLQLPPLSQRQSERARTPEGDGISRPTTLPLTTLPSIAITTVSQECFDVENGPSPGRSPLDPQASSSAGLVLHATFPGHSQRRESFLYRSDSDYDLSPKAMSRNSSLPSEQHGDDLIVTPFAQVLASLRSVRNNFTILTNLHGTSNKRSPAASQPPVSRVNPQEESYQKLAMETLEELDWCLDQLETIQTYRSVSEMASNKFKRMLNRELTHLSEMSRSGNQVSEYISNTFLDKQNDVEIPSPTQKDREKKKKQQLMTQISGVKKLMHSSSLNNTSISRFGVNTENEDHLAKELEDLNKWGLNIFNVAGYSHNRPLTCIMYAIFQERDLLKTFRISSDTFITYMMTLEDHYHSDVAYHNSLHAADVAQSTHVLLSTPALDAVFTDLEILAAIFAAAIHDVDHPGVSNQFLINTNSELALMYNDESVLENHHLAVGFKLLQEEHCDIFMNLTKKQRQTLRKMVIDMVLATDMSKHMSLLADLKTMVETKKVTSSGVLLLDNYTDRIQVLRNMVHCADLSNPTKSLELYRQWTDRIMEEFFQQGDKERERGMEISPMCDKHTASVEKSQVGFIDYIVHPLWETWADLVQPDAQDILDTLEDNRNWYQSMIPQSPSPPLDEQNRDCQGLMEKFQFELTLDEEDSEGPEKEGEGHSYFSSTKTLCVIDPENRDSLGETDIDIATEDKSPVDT
structure (smiles),measurement,setting,value
CN1[C@@H]2CC[C@H]1CC(OC(=O)c1c[nH]c3ccccc13)C2 (stereo partly drawn),outcome,[1],inactive
CC(=O)O[C@]1(C(C)=O)CC[C@H]2[C@@H]3C[C@H](C)C4=CC(=O)CC[C@]4(C)[C@H]3CC[C@@]21C,"activity change, negative = cytotoxicity",[2],-6.64%
same,Potency,[3],inactive
same,outcome,[4],inactive
same,Potency,[5],inactive
same,outcome,[6],inactive
same,Potency,[7],inactive
same,outcome,[8],inactive
same,Potency,[9],inactive
CC(C)(C)CC(C)(C)c1ccc(OCCOCC[N+](C)(C)Cc2ccccc2)cc1,"activity change, negative = cytotoxicity",[2],-104% (active)
same,Potency,[3],50100 nM (active)
same,Potency,[5],inactive
same,Potency,[7],31600 nM (active)
O=C(CCCN1CCC(O)(c2ccc(Br)cc2)CC1)c1ccc(F)cc1,outcome,[1],inactive
O=C(O)CCCCC(=O)O,"activity change, negative = cytotoxicity",[2],3.41%
same,Potency,[3],inactive
same,Potency,[10],inactive
same,outcome,[4],inactive
same,Potency,[5],inactive
same,outcome,[6],inactive
same,Potency,[7],inactive
same,outcome,[8],inactive
same,Potency,[9],inactive
C[N+]1(CCCCC[N+]2(C)CCCC2)CCCC1,outcome,[1],inactive
"Cc1c2oc3c(C)ccc(C(=O)N[C@@H]4C(=O)N[C@H](C(C)C)C(=O)N5CCC[C@H]5C(=O)N(C)CC(=O)N(C)[C@@H](C(C)C)C(=O)O[C@@H]4C)c3nc-2c(C(=O)N[C@@H]2C(=O)N[C@H](C(C)C)C(=O)N3CCC[C@H]3C(=O)N(C)CC(=O)N(C)[C@@H](C(C)C)C(=O)O[C@@H]2C)c(N)c1=O (I: T[dV]P[Sar][NMeV] / II: T[dV]P[Sar][NMeV]; ester I:1-I:C, II:1-II:C; linker I:N-II:N via Actinocin(9to1))","activity change, negative = cytotoxicity",[2],-18.7%
same,Potency,[3],inactive
same,Potency,[10],3.98 nM (active)
same,outcome,[4],inactive
same,outcome,[6],inactive
same,Potency,[7],inactive
same,outcome,[8],inactive
same,Potency,[9],15.8 nM (active)
COc1cc(NS(C)(=O)=O)ccc1Nc1c2ccccc2nc2ccccc12,outcome,[1],inactive
CCCCOc1ccc(OCCCN2CCOCC2)cc1,outcome,[1],inactive
COC1=CC(=O)C[C@@H](C)[C@]12Oc1c(Cl)c(OC)cc(OC)c1C2=O,"activity change, negative = cytotoxicity",[2],-20.5%
same,Potency,[3],inactive
same,Potency,[10],inactive
same,outcome,[4],inactive
same,Potency,[5],inactive
same,outcome,[6],inactive
same,Potency,[7],inactive
same,outcome,[8],inactive
same,Potency,[9],inactive
Oc1ccc(O)cc1,"activity change, negative = cytotoxicity",[2],-96.1% (active)
same,outcome,[1],inactive
same,Potency,[3],inactive
same,Potency,[10],inactive
same,outcome,[4],inactive
same,Potency,[5],inactive
same,outcome,[6],inactive
same,Potency,[7],inactive
same,outcome,[8],inactive
same,Potency,[9],inactive
C[C@@H]1C(=O)NC2=Nc3cccc(Cl)c3CN21,outcome,[1],inactive
C1CCc2nnnn2CC1,outcome,[1],inactive
O=c1ccc2ccccc2o1,"activity change, negative = cytotoxicity",[2],4.05%
same,Potency,[3],inactive
same,Potency,[10],inactive
same,outcome,[4],inactive
same,Potency,[5],inactive
same,outcome,[6],inactive
same,Potency,[7],inactive
same,outcome,[8],inactive
same,Potency,[9],inactive
NC(=NCCCCCCN=C(N)/N=C(\N)Nc1ccc(Cl)cc1)/N=C(\N)Nc1ccc(Cl)cc1,Potency,[2],31600 nM (active)
same,outcome,[1],inactive
same,Potency,[3],inactive
same,Potency,[10],inactive
same,outcome,[4],inactive
same,Potency,[5],inactive
same,outcome,[6],inactive
same,Potency,[7],inactive
same,outcome,[8],inactive
same,Potency,[9],inactive
C[C@]12CC[C@@H]3c4ccc(O)cc4CC[C@H]3[C@@H]1CC[C@@H]2O,"activity change, negative = cytotoxicity",[2],-23.1%
same,Potency,[3],inactive
same,Potency,[10],inactive
same,outcome,[4],inactive
same,Potency,[5],inactive
same,outcome,[6],inactive
same,Potency,[7],inactive
same,outcome,[8],inactive
same,Potency,[9],inactive
C[C@H]1[C@H](NC(=O)/C(=N/OC(C)(C)C(=O)O)c2csc(N)n2)C(=O)N1S(=O)(=O)O (stereo in doubt),outcome,[1],inactive
Oc1c(Cl)cc(Cl)cc1Sc1cc(Cl)cc(Cl)c1O,"activity change, negative = cytotoxicity",[2],-28.4%
same,Potency,[3],inactive
same,outcome,[4],inactive
same,Potency,[5],inactive
same,outcome,[6],inactive
same,Potency,[7],inactive
same,outcome,[8],inactive
same,Potency,[9],inactive
CCCCCCc1ccc(O)cc1O,"activity change, negative = cytotoxicity",[2],-9.3%
same,Potency,[3],inactive
same,Potency,[10],inactive
same,outcome,[4],inactive
same,Potency,[5],inactive
same,outcome,[6],inactive
same,Potency,[7],inactive
same,outcome,[8],inactive
same,Potency,[9],inactive
N[C@@H](Cc1cnc[nH]1)C(=O)O,outcome,[1],inactive
CC(O)C(=O)O (stereo not drawn),"activity change, negative = cytotoxicity",[2],-3.83%
same,Potency,[3],inactive
same,Potency,[10],inactive
same,outcome,[4],inactive
same,Potency,[5],inactive
same,outcome,[6],inactive
same,Potency,[7],inactive
same,outcome,[8],inactive
same,Potency,[9],inactive
CC(C)(Oc1ccc(Cl)cc1)C(=O)O,outcome,[1],inactive
Nc1cc(Cl)c(NC2=NCCN2)c(Cl)c1,outcome,[1],inactive
COc1cccc2c1C(=O)c1c(O)c3c(c(O)c1C2=O)C[C@@](O)(C(=O)CO)C[C@@H]3O[C@H]1C[C@H](N)[C@H](O)[C@H](C)O1,Potency,[10],20 nM (active)
same,outcome,[4],inactive
same,Potency,[5],15.8 nM (active)
same,outcome,[6],inactive
same,Potency,[7],inactive
same,outcome,[8],inactive
same,Potency,[9],251 nM (active)
COc1cccc2c1C(=O)c1c(O)c3c(c(O)c1C2=O)C[C@@](O)(C(C)=O)C[C@@H]3O[C@H]1C[C@H](N)[C@H](O)[C@H](C)O1,outcome,[1],inactive
same,Potency,[10],5.01 nM (active)
same,outcome,[4],inactive
same,Potency,[7],31600 nM (active)
same,Potency,[9],126 nM (active)
Oc1ccc(Cl)cc1Sc1cc(Cl)ccc1O,outcome,[1],inactive
same,Potency,[3],inactive
same,outcome,[4],inactive
same,Potency,[5],inactive
same,outcome,[6],inactive
same,Potency,[7],inactive
same,outcome,[8],inactive
same,Potency,[9],inactive
Cc1cc(N)c2cc(NC(=O)Nc3ccc4nc(C)cc(N)c4c3)ccc2n1,outcome,[1],inactive
O=C(O)c1cc2cc(Cc3cccnc3)ccc2o1,outcome,[1],inactive
CN1CCN(CCCN2c3ccccc3Sc3ccc(S(=O)(=O)N(C)C)cc32)CC1,outcome,[1],inactive
Oc1c(I)cc(Cl)c2cccnc12,Potency,[3],inactive
same,outcome,[4],inactive
same,Potency,[5],inactive
same,outcome,[6],inactive
same,Potency,[7],inactive
same,outcome,[8],inactive
same,Potency,[9],inactive
CNCCC=C1c2ccccc2CCc2ccccc21,outcome,[1],inactive
O=C(OCCOCCO)c1ccccc1Nc1cccc(C(F)(F)F)c1,outcome,[1],inactive
Oc1cc(O)c2c(c1)O[C@H](c1ccc(O)c(O)c1)[C@H](O)C2,outcome,[1],inactive
CCn1cc(C(=O)O)c(=O)c2cnc(N3CCCC3)nc21,outcome,[1],inactive
CC(=O)N(O)CCCCCNC(=O)CCC(=O)N(O)CCCCCNC(=O)CCC(=O)N(O)CCCCCN,outcome,[1],inactive
CN1CCC(=C2c3ccccc3Sc3ccccc32)CC1,outcome,[1],inactive
C[C@H](O)C(=O)Nc1c(I)c(C(=O)NC(CO)CO)c(I)c(C(=O)NC(CO)CO)c1I,outcome,[1],inactive
CCN1CCC[C@H]1CNC(=O)c1c(OC)ccc(Br)c1OC,outcome,[1],inactive
COc1c(C)c2c(c(O)c1C/C=C(\C)CCC(=O)O)C(=O)OC2,outcome,[1],inactive
CC(C)N=C(N)/N=C(\N)Nc1ccc(Cl)cc1,outcome,[1],inactive
CN(C)CC/C=C1\c2ccccc2Sc2ccc(Cl)cc21,outcome,[1],inactive
C[C@@H](CN(C)C)CN1c2ccccc2Sc2ccccc21,outcome,[1],inactive
O=C1CCC(c2ccc(-n3ccnc3)cc2)=NN1,outcome,[1],inactive
O=C1c2ccccc2C(=O)C1c1ccccc1,outcome,[1],inactive
CC(C)(C(=O)c1cccnc1)c1cccnc1,outcome,[1],inactive
CCCn1c(=O)[nH]c(=O)c2[nH]cnc21,outcome,[1],inactive
CC(C)NC[C@@H](O)COc1cccc2ccccc12,outcome,[1],inactive
Cc1c(N(C)CS(=O)(=O)O)c(=O)n(-c2ccccc2)n1C,outcome,[1],inactive
CCN(CC)C(=O)N1CCN(C)CC1,outcome,[1],inactive
Nc1nc2ncc(CNc3ccc(C(=O)N[C@@H](CCC(=O)O)C(=O)O)cc3)nc2c(=O)[nH]1,outcome,[1],inactive
CN1CCN(C(c2ccccc2)c2ccccc2)CC1,outcome,[1],inactive
CC(C)COC(=O)OCN1C(=O)CN(CCN2CC(=O)N(COC(=O)OCC(C)C)C(=O)C2)CC1=O,outcome,[1],inactive
O=C(COc1ccc(Cl)cc1)N1CCN(Cc2ccc3c(c2)OCO3)CC1,outcome,[1],inactive
OC(CCN1CCCCC1)(c1ccccc1)c1ccccc1,outcome,[1],inactive
CC(=O)c1ccc2c(c1)N(CCCN1CCC(CCO)CC1)c1ccccc1S2,outcome,[1],inactive
